We go through 8 molecules from PubChem BioAssay (EPA / NIEHS).

The term AC50 denotes the concentration at which the activity in the assay is half-maximal.

Records with an inconclusive call do not appear. Activity calls are given as the source filed them. The calls were made as follows, unless noted: active = hit-call score of the fitted dose curve at least 0.9, where 1 is the maximum; inconclusive = response in the unintended direction; inactive = score below 0.9.

The nature of assay [1]: Tanguay_ZF_120hpf_AXIS_legacy: (Legacy) Oregon State University Tanguay Lab 120 Hour Post-fertilization zebrafish Assay for Body Axis Malformation (AID 2283635). Summed up:
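Each dechorionated embryo was exposed alone from 6 hpf, with DMSO at 0.64% (vol/vol) and trimethyltin chloride 5 uM as positive control. Axis malformation was recorded at 120 hpf unless the embryo had died.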

The nature of assay [2]: Tanguay_ZF_120hpf_EYE_legacy: (Legacy) Oregon State University Tanguay Lab 120 Hour Post-fertilization zebrafish Assay for Eye Malformation (AID 2283636).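 Also: binary presence or absence of eye malformation scored by brightfield in 120 hpf larvae.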 Summed up:
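Static waterborne exposure of dechorionated zebrafish embryos (strain Tropical 5D), 6 to 120 hpf, sealed plates at 28C, 0.64% DMSO vehicle. Eye malformation is scored as a binary endpoint, with gain of signal analysed relative to DMSO.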

Assay [3] can be described thus: Tanguay_ZF_120hpf_SNOU_legacy: (Legacy) Oregon State University Tanguay Lab 120 Hour Post-fertilization zebrafish Assay for Snout Malformation (AID 2283637). Put shortly:
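Dechorionated zebrafish, individually housed from 6 hpf in covered, sealed wells at 28C with 0.64% DMSO vehicle, were examined at 120 hpf for snout malformation. Responses were binary and analysed positive-direction relative to DMSO.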

Assay [4] in a line: Tanguay_ZF_120hpf_OTIC_legacy: (Legacy) Oregon State University Tanguay Lab 120 Hour Post-fertilization zebrafish Assay for Otic Vesicle Malformation (AID 2283639). Summed up:
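Brightfield scoring at 120 hpf, binary present/absent; DMSO negative control, 5uM trimethyltin chloride positive control. Static exposure at 28C, final DMSO 0.64% (vol/vol). Dead embryos not scored for malformation.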

The nature of assay [5]: Tanguay_ZF_120hpf_PE_legacy: (Legacy) Oregon State University Tanguay Lab 120 Hour Post-fertilization zebrafish Assay for Pericardial Edema (AID 2283640). Put shortly:
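Zebrafish larvae are exposed from early development to 120 hpf at 28C, with 0.64% DMSO final. Each surviving larva receives a yes/no pericardial edema call by brightfield imaging, analysed relative to the DMSO baseline.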

A short description of assay [6]: Tanguay_ZF_120hpf_BRAI_legacy: (Legacy) Oregon State University Tanguay Lab 120 Hour Post-fertilization zebrafish Assay for Brain Malformation (AID 2283641). Put shortly: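 Static exposure of staged wild-type embryos until 120 hpf, kept at 28C with light excluded and final DMSO of 0.64% (vol/vol). Presence or absence of brain malformation was noted under brightfield; mortality precluded scoring.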

A short description of assay [7]: Tanguay_ZF_120hpf_SOMI_legacy: (Legacy) Oregon State University Tanguay Lab 120 Hour Post-fertilization zebrafish Assay for Somite Malformation (AID 2283647). Put shortly:
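Somitogenesis defects are recorded as binary calls in whole larvae at 120 hpf after continuous static chemical exposure starting at 6 hpf in dechorionated 5D embryos. DMSO serves as negative control and baseline.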

Assay [8] in a line: Tanguay_ZF_120hpf_PFIN_legacy: (Legacy) Oregon State University Tanguay Lab 120 Hour Post-fertilization zebrafish Assay for Pectoral Fin Malformation (AID 2283648).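 Also: each larva judged yes or no for fin defect by brightfield with dead larvae skipped.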 Put shortly:
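Scoring of pectoral fin malformation was binary, made at 120 hpf on larvae exposed statically from 6 hpf after enzymatic chorion removal. Activity was fitted upward relative to DMSO controls at 0.64% (vol/vol).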

A short description of assay [9]: Tanguay_ZF_120hpf_PIG_legacy: (Legacy) Oregon State University Tanguay Lab 120 Hour Post-fertilization zebrafish Assay for Pigmentation Malformation (AID 2283650). Put shortly:
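Endpoint is incidence of abnormal pigmentation at 120 hpf in dechorionated 5D zebrafish exposed singly from 6 hpf at 28C, DMSO vehicle at 0.64%. Embryos dying by 24 or 120 hpf are excluded from scoring.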

Assay [10] can be described thus: Tanguay_ZF_120hpf_CIRC_legacy: (Legacy) Oregon State University Tanguay Lab 120 Hour Post-fertilization zebrafish Assay for Circulatory Malformation (AID 2283651). Summed up: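 Static exposure, 6–120 hpf, 28C, sealed and dark; one dechorionated 5D embryo/well; DMSO 0.64% v/v final. Binary circulation endpoint by brightfield; dead embryos not scored.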
The nature of assay [11]: Tanguay_ZF_120hpf_SWIM_legacy: (Legacy) Oregon State University Tanguay Lab 120 Hour Post-fertilization zebrafish Assay for Swim Bladder Malformation (AID 2283654).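 Also: swim bladder malformation in each larva scored yes or no under brightfield.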 Summed up: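 Static waterborne exposure of single dechorionated Tropical 5D zebrafish embryos, 6–120 hpf, 28C, 0.64% DMSO final. Read-out: swim bladder malformation, present/absent, relative to DMSO negative control; trimethyltin chloride 5uM served as positive control.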

Assay [12] is described as follows: Tanguay_ZF_120hpf_NC_legacy: (Legacy) Oregon State University Tanguay Lab 120 Hour Post-fertilization zebrafish Assay for Notochord and Tail Malformation (AID 2283656). Summed up: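 Binary notochord-distortion calls, made by brightfield inspection, form the read-out; activity is fitted in the positive direction against DMSO. Exposure ran statically from 6 to 120 hpf at 28C with 0.64% DMSO.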

Assay [13] is described as follows: Tanguay_ZF_120hpf_JAW_legacy: (Legacy) Oregon State University Tanguay Lab 120 Hour Post-fertilization zebrafish Assay for Jaw Malformation (AID 2283638). Summed up: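 Wild-type 5D embryos, chorion removed at 4 hpf, dosed singly from 6 hpf; 28C static, sealed, foil-covered, to 120 hpf. Endpoint: jaw defect yes/no (brightfield); mortality excludes scoring.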
The nature of assay [14]: Tanguay_ZF_120hpf_CFIN_legacy: (Legacy) Oregon State University Tanguay Lab 120 Hour Post-fertilization zebrafish Assay for Caudal Fin Malformation (AID 2283649). Summed up:
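Single dechorionated 5D wild-type embryos are dosed at 6 hpf (final DMSO 0.64%) and held statically at 28C. Caudal fin malformation is recorded as present or absent at 120 hpf under brightfield, excluding dead embryos.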

Assay [15] deals with Thyroperoxidase (TPO), gene 54314. Description: CCTE_Simmons_AUR_rTPO: CCTE's Amplex UltraRed Assay for Thyroperoxidase (TPO) Inhibition, Simmons Lab (AID 2283662).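 As to AC50: potency for loss of signal meaning inhibition of peroxidase activity.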 Summed up:
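Cell-free peroxidase activity assay using rat thyroid gland microsomes with excess H2O2 (300 uM) and 25 uM Amplex UltraRed. Compounds tested from 5 nM to 87.5 uM; fluorescence measured after 30 min at 37C, analysed relative to DMSO baseline.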

Read-out in assay [16]: solute carrier (SLC22A6), SLC22A6 (gene 9356)
Description: LTEA_HepaRG_SLC22A6: Life Technologies and Expression Analysis (LTEA) Assay for solute carrier (SLC22A6) using HepaRG (AID 2283653; active = hit-call score of the fitted dose curve at least 0.9, where 1 is the maximum; inactive = score below 0.9). Particulars: mRNA level, 48 h; actives raise or lower the signal. Summed up: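 Gene-expression endpoint in HepaRG hepatic cells: duplicate 8-point concentration-response, highest 100 uM, 48 h treatment in serum-free medium with 0.5% DMSO. SLC22A6 expression measured by qRT-PCR, normalised to ACTB/GAPDH/POLR2A.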

Read-out in assay [17]: solute carrier (SLC10A1), SLC10A1 (gene 6554)
Description: LTEA_HepaRG_SLC10A1: Life Technologies and Expression Analysis (LTEA) Assay for solute carrier (SLC10A1) using HepaRG (AID 2283657; active = hit-call score of the fitted dose curve at least 0.9, where 1 is the maximum; inactive = score below 0.9). The following applies: mRNA level, 48 h; actives raise or lower the signal. Put shortly: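 Cryopreserved HepaRG cells are thawed, plated and cultured 48 h; medium is then switched to serum-free induction medium and chemicals added (8 points, max 100 uM, 0.5% DMSO). After 48 h, RNA is isolated and SLC10A1 quantified by qRT-PCR.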

Read-out in assay [18]: matrix metalloproteinase-1 (MMP1), MMP1 (gene 4312)
Description: LTEA_HepaRG_MMP1: Life Technologies and Expression Analysis (LTEA) Assay for matrix metalloproteinase-1 (MMP1) using HepaRG (AID 2283658; active = hit-call score of the fitted dose curve at least 0.9, where 1 is the maximum; inactive = score below 0.9). The following applies: mRNA level, 48 h; actives raise or lower the signal. Summed up:
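In this screen, human liver HepaRG cultures receive each chemical in duplicate for 48 h (top 100 uM, 0.5% DMSO). MMP1 expression is then quantified by TaqMan qRT-PCR with ACTB/GAPDH/POLR2A normalization.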

The nature of assay [19]: Tanguay_ZF_120hpf_TRUN_legacy: (Legacy) Oregon State University Tanguay Lab 120 Hour Post-fertilization zebrafish Assay for Truncated Body (AID 2283655). Summed up:
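Single dechorionated zebrafish embryos received test chemical from 6 hpf in 0.64% DMSO, kept at 28C. At 120 hpf, brightfield inspection noted any truncated body.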

As to `OC(CCl)CCl`, the result in assay [1], in assay [2], in assay [3], in assay [4], in assay [5] and in assay [6] was inactive. In addition, the result in assay [7], in assay [8], in assay [9], in assay [10], in assay [11] and in assay [12] was inactive.

As for `CCCCCCCCCCCCCCCCOS(=O)(=O)O`, the outcome in [1], in assay [2], in [3], in assay [13], in assay [4] and in assay [5] was inactive. In addition, the outcome in assay [6], in assay [7], in assay [8], in [14], in assay [9] and in [10] was inactive. The outcome in assay [11], in assay [12] and in assay [15] was inactive.

For `c1ccc2cc3ccccc3cc2c1`, the molecule was classed as inactive in [1], in assay [2], in [3], in [13], in assay [4] and in [5]. The outcome in assay [7], in assay [8], in assay [14], in assay [9], in assay [16] and in assay [11] was inactive. In [18], the outcome was inactive. Besides, the AC50 in assay [17] is 10.4 µM (active); in assay [15] it was 10.6 µM (active).

With `Cc1nc(-c2ccccn2)ncc1C(=O)Nn1cc(C)c2cc(F)ccc21`, the outcome in [1], in [2], in assay [3], in assay [4], in assay [5] and in assay [6] was inactive. In addition, the outcome in assay [7], in assay [8], in [14], in assay [9], in assay [10] and in assay [11] was inactive. Also, in assay [12], the molecule was called inactive.

Take `O=C(O)c1cccc(C(=O)O)c1`: the molecule was called inactive in assay [1], in [2], in [3], in assay [13], in [4] and in assay [5]. Also, the result in [7], in assay [8], in assay [14], in [9], in [10] and in [11] was inactive. The result in assay [12] was inactive.

Take `COS(C)(=O)=O`: the outcome in assay [1], in [2], in assay [3], in [13], in assay [4] and in assay [5] was inactive. Moreover, the molecule was called inactive in [6], in assay [7], in assay [8], in assay [14], in assay [9] and in assay [10]. The call in assay [11] and in [12] was inactive. Besides, the AC50 in assay [15] is 49.7 µM (active).

As for `CCCCCOC(C)=O`, the result in assay [1], in assay [2], in assay [3], in [13], in [4] and in [5] was inactive. For the same molecule, the result in [6], in [7], in assay [14], in assay [9], in assay [10] and in assay [11] was inactive. Further, the outcome in assay [19] and in assay [12] was inactive.

`CCCCC(CC)C(=O)OCCOCCOCCOC(=O)C(CC)CCCC` (stereo not given): the molecule was called inactive in assay [1], in assay [2], in assay [3], in assay [4], in [5] and in [6]. Also, the molecule was called inactive in assay [7], in assay [8], in [14], in assay [9], in assay [10] and in assay [11]. Also, in assay [12], the molecule was classed as inactive.
